Source: PubChem BioAssay
Calls of active or inactive are those of the source.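 The calls were made as follows, unless noted: active = visually confirmed hit in the image check and inhibition above 20%; inconclusive = visually confirmed hit but inhibition not above 20%; inactive = no visual hit in the image check.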

Key:
[1] = inhibitors of TNFa-induced NFkB p65 translocation, primary screen, imaging, HUVEC, MLSMR starter and 10KST1 sets (AID 438;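 active = inhibition above 20% together with a positive visual image hit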;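 also: compound added about 3h40 before a 20 min TNFalpha stimulation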;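 as to inhibition: signal is the nuclear over cytoplasmic p65 intensity ratio per well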); conditions: HUVEC TNFa-induced p65 nuclear translocation; cell count: measured here: nuclei count (cytotoxicity indicator), at 2.08 µM; inhibition: at 2 µM, stronger effect = higher value, 0% TNFa-plus-vehicle, 100% no-TNFa wells
[2] = reduction of polyQ htt aggregates in cells – imaging, exon1htt(103Q)mCFP cells, high-content imaging, primary screen (AID 483;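 active = visual image review flags a hit and inhibition of aggregation exceeds 20%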;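 also: compound exposure lasted 3 days before fixation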;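 as to nuclei count: percent of the per-plate median nuclei count of sample wells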); conditions: exon1htt(103Q)mCFP cell line, aggregate imaging, at 2 µM; inhibition of aggregation: stronger effect = higher value; nuclei count: measured here: cell count, toxicity
[3] = endothelial E-selectin expression blockers – imaging, HUVEC, immunofluorescence, MLSMR starter and 10KST1 sets, primary screen (AID 487); conditions: HUVEC TNFalpha-induced E-selectin immunofluorescence imaging, at 2 µM; inhibition: stronger effect = higher value; nuclei count: measured here: cell number, toxicity;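 as to inhibition: signal is fraction of cell area covered by stained E-selectin grains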;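 as to nuclei count: 100% = median nuclei count of all wells on the same plate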
[4] = molecular target: Voltage-gated potassium channel subunit beta-2 (Rattus norvegicus) (UniProt P62483); assay: inhibitors of rat Kvbeta2 reductase activity – biochemical, NADPH fluorescence, primary screen (AID 622;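 active = fluorescence slope higher than the sample average by over 3 SD, cut at about -0.22 in these data, passing the limit was not always enough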;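 also: slope of raw intensity against log time taken from 70 to 1610 s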); conditions: recombinant KvBeta, 4-cyanobenzaldehyde reduction, at 10 µM, stronger effect = higher value
[5] = molecular target: Voltage-gated potassium channel subunit beta-2 (Rattus norvegicus) (UniProt P62483); assay: enhancers of rat Kvbeta2 NADPH turnover – biochemical, NADPH fluorescence, primary screen (AID 623;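 active = NADPH fluorescence slope more negative than the mean of all samples by about 3 SD, 99.7% confidence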;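 also: fluorescence intensity change per second fitted from 20 to 320 s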); conditions: Recombinant KvBeta, NADPH fluorescence decrease slope, 10 min; at 10 µM; stronger effect = lower value
[6] = molecular target: Alpha-2C adrenergic receptor (Homo sapiens) (UniProt P18825); assay: compounds altering alpha2C-coupled GIRK flux – cell-based, HEK293 alpha2C/GIRK1/2, thallium flux, primary screen (AID 624;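 active = fluorescence slope after compound addition differing from the mean of all screened samples at 99.7% confidence, in either direction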;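 also: slope of fluorescence ratio to pre-addition baseline per second over 15 to 24 s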); conditions: thallium flux BTC fluorescence, at 10 µM, actives lie on both sides
[7] = blockers of RIG-like receptor reporter activation – cell-based, Sendai virus stimulus, luciferase, 10K MLSCN set, TLR/RLR signaling modifier project, primary screen (AID 602276;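 active = inhibition at or above 50% at 10 µM; inactive = inhibition below 50%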;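 also: firefly luciferase from ISG56 promoter only with Renilla not read in this screen; 0% = Sendai virus plus DMSO and 100% = medium plus DMSO without virus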); conditions: HEK293 RL24 IRF3 luciferase reporter, at 10 µM, stronger effect = higher value
[8] = TLR3 IRF3 reporter activation blockers – cell-based, poly I:C stimulus, luciferase, 10K MLSCN set, primary screen (AID 602277;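 active = inhibition of the reporter signal at or above 50%; inactive = inhibition below 50%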); conditions: HEK293-TLR3 RL24 IRF3 luciferase reporter, at 10 µM, stronger effect = higher value

Alpha-2C adrenergic receptor (Homo sapiens), sequence (P18825 whole entry, looked up): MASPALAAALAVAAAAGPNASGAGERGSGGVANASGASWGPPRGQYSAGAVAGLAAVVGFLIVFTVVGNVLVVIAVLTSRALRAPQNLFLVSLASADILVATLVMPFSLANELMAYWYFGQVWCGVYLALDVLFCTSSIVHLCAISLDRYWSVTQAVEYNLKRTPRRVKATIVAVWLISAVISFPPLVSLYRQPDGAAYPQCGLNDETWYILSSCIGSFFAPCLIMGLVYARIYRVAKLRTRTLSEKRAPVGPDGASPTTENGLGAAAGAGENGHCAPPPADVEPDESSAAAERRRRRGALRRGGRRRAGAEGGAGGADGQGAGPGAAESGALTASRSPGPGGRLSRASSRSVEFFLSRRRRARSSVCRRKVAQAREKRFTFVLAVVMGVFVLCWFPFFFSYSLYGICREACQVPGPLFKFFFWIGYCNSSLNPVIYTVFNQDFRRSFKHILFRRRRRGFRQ
Voltage-gated potassium channel subunit beta-2 (Rattus norvegicus), sequence (P62483 whole entry, looked up): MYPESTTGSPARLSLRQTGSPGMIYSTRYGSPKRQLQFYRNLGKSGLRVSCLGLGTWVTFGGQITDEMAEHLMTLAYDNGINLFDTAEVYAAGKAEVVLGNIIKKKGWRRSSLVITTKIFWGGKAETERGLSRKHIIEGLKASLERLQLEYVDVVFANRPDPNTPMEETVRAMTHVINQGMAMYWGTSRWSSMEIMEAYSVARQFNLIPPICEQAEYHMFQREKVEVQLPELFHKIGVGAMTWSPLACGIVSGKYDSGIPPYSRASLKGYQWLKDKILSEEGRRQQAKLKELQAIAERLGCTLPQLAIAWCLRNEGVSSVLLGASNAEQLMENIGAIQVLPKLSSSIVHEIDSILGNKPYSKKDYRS

Row | Compound | cell count [1] | inhibition [1] | inhibition of aggregation [2] | nuclei count [2] | inhibition [3] | nuclei count [3] | fluorescence slope [4] | NADPH fluorescence slope [5] | slope [6] | inhibition [7] | inhibition [8]
1 | O=C(NCc1ccco1)C1(S(=O)(=O)c2ccc(Cl)cc2)CC1 | 412 | 1.1% (inactive) | -16% (inactive) | 120% | -100% (inactive) | 115% | -0.639 (inactive) | 2e-05 (inactive) | 0.00602 (inactive) | 16.2% (inactive) | 32.7% (inactive)
2 | COc1ccc(S(=O)(=O)NC(C)C(=O)Nc2cccc(C(C)=O)c2)cc1 (stereo not drawn) | 255 | 2.4% (inactive) | 14.5% (inactive) | 97.3% | -2.9% (inactive) | 62.6% | -0.402 (inactive) | -2.7e-05 (inactive) | 0.00498 (inactive) | 14.3% (inactive) | 15.3% (inactive)
3 | O=C(O)c1ccccc1S(=O)(=O)NCC(O)COc1ccc(Br)cc1 (stereo not drawn) | 435 | 3.5% (inactive) | -17% (inactive) | 106% | 31.4% (inactive) | 81.4% | -0.39 (inactive) | 2.1e-05 (inactive) | 0.00443 (inactive) | 10.6% (inactive) | 14.4% (inactive)
4 | O=C1C2CC=CCC2C(=O)N1c1ccc(Cc2ccncc2)cc1 (stereo not drawn) | 591 | -2.9% (inactive) | -8.1% (inactive) | 107% | 29.1% (inactive) | 95.7% | -0.43 (inactive) | 5.4e-05 (inactive) | 0.00567 (inactive) | -2.68% (inactive) | -12.7% (inactive)
5 | CCOC(=O)c1[nH]c2ccccc2c1NC(=O)C(C)(C)C | 692 | -10.7% (inactive) | -8.7% (inactive) | 117% | -30.2% (inactive) | 105% | -0.586 (inactive) | -4.7e-05 (inactive) | 0.00597 (inactive) | 13.4% (inactive) | 45.1% (inactive)
6 | CN(c1ccc(OCc2nnc(-c3ccccc3)o2)cc1)S(=O)(=O)c1ccccc1 | 587 | 10.1% (inactive) | 13.2% (inactive) | 95% | 21.6% (inactive) | 82% | -0.335 (inactive) | -5.4e-05 (inactive) | 0.00414 (inactive) | 11.5% (inactive) | -5.42% (inactive)
7 | CN(C)c1ccc(CNCCC2(O)CCOC(C)(C)C2)cc1 (stereo not drawn) | 495 | -1.4% (inactive) | 3.5% (inactive) | 89.5% | -25% (inactive) | 114% | -0.472 (inactive) | -4.7e-06 (inactive) | 0.00622 (inactive) | 0.927% (inactive) | 28.2% (inactive)
8 | COc1cc(Cl)c(C)cc1NC(=O)COC(=O)c1cnc(C)cn1 | 345 | 3.8% (inactive) | 16.5% (inactive) | 95.2% | -118% (inactive) | 110% | -0.51 (inactive) | 3.8e-05 (inactive) | 0.00519 (inactive) | -3.59% (inactive) | 12.5% (inactive)
9 | COc1cc(OC)c(C2C(C#N)=C(N)OC3=C2C(=O)CC(C)(C)C3)cc1OC (stereo not drawn) | 407 | -2.7% (inactive) | 22.2% (inactive) | 88.4% | -27.1% (inactive) | 104% | -0.501 (inactive) | -3.5e-05 (inactive) | 0.00648 (inactive) | -2.62% (inactive) | 5.85% (inactive)
10 | COc1cc(OC)c(C2N(C)c3ccccc3N2C)cc1OC | 403 | 1.7% (inactive) | -0.8% (inactive) | 111% | -64.6% (inactive) | 105% | -0.502 (inactive) | -1.1e-05 (inactive) | 0.00623 (inactive) | -3.76% (inactive) | 26.3% (inactive)
11 | CCc1ccccc1NC(=O)CSc1ncn[nH]1 | 306 | 9% (inactive) | -8.6% (inactive) | 101% | 40% (inactive) | 102% | -0.397 (inactive) | -1.9e-06 (inactive) | 0.00367 (inactive) | 1.64% (inactive) | 32.7% (inactive)
12 | COc1cc(S(=O)(=O)N(C)C)ccc1F | 333 | -4.5% (inactive) | 5.9% (inactive) | 87.4% | -114% (inactive) | 116% | -0.413 (inactive) | -5e-05 (inactive) | 0.00561 (inactive) | 17.1% (inactive) | 9.1% (inactive)
13 | O=C(C1CCCCC1)N1CCC(c2nc3c(nnn3Cc3ccccc3Cl)c(=O)[nH]2)CC1 | 372 | -1.5% (inactive) | -5.2% (inactive) | 110% | -144% (inactive) | 115% | -0.359 (inactive) | -4.8e-05 (inactive) | 0.00569 (inactive) | 11.3% (inactive) | 26.2% (inactive)
14 | COc1cc(C)c(N)cc1C(C)C | 422 | -5.6% (inactive) | 5.2% (inactive) | 81.4% | -41.7% (inactive) | 110% | -0.589 (inactive) | -1.8e-05 (inactive) | 0.00295 (inactive) | 12.9% (inactive) | 18.3% (inactive)
15 | Brc1ccc2[nH]c3nc(SCCN4CCOCC4)nnc3c2c1 | 683 | -6.3% (inactive) | 9% (inactive) | 84.2% | -31.6% (inactive) | 114% | -0.56 (inactive) | 1.6e-05 (inactive) | 0.00594 (inactive) | -18.9% (inactive) | -40.9% (inactive)
16 | CCN(CC)c1nc(N(CC)CC)[nH]c(=O)n1 | 477 | -6.5% (inactive) | 15.2% (inactive) | 92.1% | -0.4% (inactive) | 59.6% | -0.512 (inactive) | -3.2e-05 (inactive) | 0.00579 (inactive) | 3.82% (inactive) | -16% (inactive)
17 | Cc1nc(NC(=O)C23CCC(C)(C(=O)O2)C3(C)C)sc1C (stereo not drawn) | 595 | -13.1% (inactive) | 15.4% (inactive) | 105% | -22.1% (inactive) | 106% | -0.462 (inactive) | 8.7e-06 (inactive) | 0.00641 (inactive) | 12.9% (inactive) | 29.5% (inactive)
18 | Cc1csc2ncc(C(=O)N3CCc4ccccc43)c(=O)n12 | 601 | 5.3% (inactive) | -17% (inactive) | 104% | 10% (inactive) | 110% | -0.551 (inactive) | -4.3e-05 (inactive) | 0.00571 (inactive) | 11.1% (inactive) | 39.2% (inactive)
19 | CCn1c(C(=O)N2CCCC(C(=O)NCCCc3ccccc3)C2)cc2sccc21 (stereo not drawn) | 618 | -12% (inactive) | 40.9% (active) | 123% | -19.4% (inactive) | 104% | -0.583 (inactive) | -1.2e-05 (inactive) | 0.00576 (inactive) | -0.231% (inactive) | -1.26% (inactive)
20 | O=S(=O)(NC1CCCC1)c1ccccc1Cl | 739 | -7.3% (inactive) | -2.5% (inactive) | 111% | -21.2% (inactive) | 116% | -0.455 (inactive) | -3.7e-05 (inactive) | 0.00495 (inactive) | 7.42% (inactive) | 15.4% (inactive)
21 | CCc1nnc(NC(=O)C2Cc3ccccc3CN2S(=O)(=O)c2cccs2)s1 (stereo not drawn) | 521 | -10.2% (inactive) | -27.6% (inactive) | 116% | -57.1% (inactive) | 117% | -0.482 (inactive) | -2.6e-05 (inactive) | 0.00706 (inactive) | -21.3% (inactive) | -50.1% (inactive)
22 | CCc1nnc(NC(=O)c2ccc(S(=O)(=O)N(CC(C)C)CC(C)C)cc2)o1 | 415 | -1.4% (inactive) | 2.2% (inactive) | 94.8% | 12.8% (inactive) | 81.5% | -0.507 (inactive) | -1.1e-05 (inactive) | 0.00793 (inactive) | 8.12% (inactive) | 15.2% (inactive)
23 | O=C(c1ccccc1Br)N1CCN(c2ccccc2)CC1 | 619 | 1.2% (inactive) | -1.6% (inactive) | 100% | -38.7% (inactive) | 123% | -0.488 (inactive) | -0.000203 (inactive) | 0.00488 (inactive) | 9.32% (inactive) | 14.8% (inactive)
24 | CCOc1cccc(C(=O)N2CCCCC2c2cccnc2)c1 (stereo not drawn) | 269 | -0.4% (inactive) | -24.6% (inactive) | 95.1% | -148% (inactive) | 101% | -0.526 (inactive) | -4.2e-05 (inactive) | 0.00421 (inactive) | 9.72% (inactive) | 19.7% (inactive)
25 | Cc1ccc(-c2ccc(=O)n(CCC(=O)NCCN3CCCCC3C)n2)cc1 (stereo not drawn) | 216 | 4.2% (inactive) | -7.7% (inactive) | 86.5% | -4.1% (inactive) | 100% | -0.442 (inactive) | -2.5e-05 (inactive) | 0.00419 (inactive) | 1.11% (inactive) | 2.82% (inactive)
26 | O=c1sc(Nc2ccccc2)nc2ccsc12 | 323 | -9.8% (inactive) | -0.2% (inactive) | 91.4% | -36.8% (inactive) | 122% | -0.334 (inactive) | -2.1e-05 (inactive) | 0.00308 (inactive) | -17.1% (inactive) | -57.8% (inactive)
27 | COc1cc(NC(=O)C2CCCN2S(=O)(=O)c2cccc3cccnc23)cc(OC)c1OC (stereo not drawn) | 667 | 0.6% (inactive) | 15.1% (inactive) | 77.6% | -75.5% (inactive) | 110% | -0.598 (inactive) | -3.4e-05 (inactive) | 0.00756 (inactive) | 14.4% (inactive) | 32% (inactive)
28 | CCCCn1c(CNC(=O)CCC)nc2ccccc21 | 635 | 3.9% (inactive) | -10.7% (inactive) | 124% | -30.1% (inactive) | 116% | -0.565 (inactive) | -4.3e-05 (inactive) | 0.00641 (inactive) | 5.22% (inactive) | 31.7% (inactive)
